Data: PubChem BioAssay (EPA / NIEHS)
Values joined by “and” are separate entries in the source; they are usually repeats but may differ in a detail not shown here. Equal entries are not always repeated. Results filed as inconclusive are left out. Some compounds were tested as several samples or in several runs, with calls that do not always agree. Active and inactive are the calls of the source. The calls were made as follows, unless noted: active = hit-call score of the fitted dose curve at least 0.9, where 1 is the maximum; inactive = score below 0.9.

How the values were obtained:
[1] = BSK_4H_Eotaxin3: BioMAP Diversity Plus: 4H Assay for Eotaxin 3 Biomarker Activity (AID 2283000); conditions: primary human endothelial cells (HUVEC); actives raise or lower the signal
Procedure, shortened: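 Chemicals were added to human umbilical vein endothelium cultures, and Eotaxin-3 was quantified by ELISA at 24 h. Values were derived by bidirectional fitting with DMSO serving as negative control and activity baseline.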

[2] = read-out: Intercellular Adhesion Molecule 1 (ICAM1), ICAM1 (gene 3383); assay: BSK_3C_ICAM1: BioMAP Diversity Plus: 3C Assay for Intercellular Adhesion Molecule 1 (ICAM1) Biomarker Activity (AID 2283003); conditions: primary human endothelial cells (HUVEC); actives raise or lower the signal
Procedure, shortened: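 Human vascular endothelial primary cells, 3C conditions, 24 h treatment. ICAM-1 by ELISA.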

[3] = BSK_3C_Proliferation: Cell Proliferation Assessment in the BioMAP Diversity Plus: 3C Assay (AID 2283006); conditions: primary human endothelial cells (HUVEC);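 as to AC50: potency may reflect either rise or fall in cell number versus DMSO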
Procedure, shortened: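 Proliferation of human vascular endothelial primary cells after 48 h dosing, quantified as SRB-stained protein at 560 nm relative to DMSO.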

[4] = molecular target: Peroxisome proliferator-activated receptor gamma (Homo sapiens) (UniProt P37231); assay: ATG_PPARg_TRANS: Attagene TRANS-FACTORIAL HepG2 Assay for human Peroxisome Proliferator-activated Receptor-gamma (PPARg) (AID 2283007; active = hit-call score of the fitted dose curve at least 0.9, where 1 is the maximum)
Procedure, shortened: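 HepG2 cells are transiently transfected with GAL4-UAS reporter units driven by chimeric NR-Gal4 fusions and dosed for 24 h. Reporter mRNA is quantified by RT-PCR, 6-FAM labelling, HpaI digestion and capillary electrophoresis. Induction is scored against DMSO.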

[5] = molecular target: Nuclear receptor subfamily 1 group I member 2 (Homo sapiens) (UniProt O75469); assay: ATG_PXR_TRANS: Attagene TRANS-FACTORIAL HepG2 Assay for human Pregnane X Receptor (PXR) (AID 2283008; active = hit-call score of the fitted dose curve at least 0.9, where 1 is the maximum)
Procedure, shortened: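 HepG2 cells transiently transfected with GAL4-UAS reporter units and PXR-Gal4 chimera, exposed 24 h. Reporter mRNA quantified by RT-PCR, fluorescent labelling, HpaI digestion and capillary electrophoresis; gain of signal vs DMSO.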

[6] = molecular target: human Retinoic Acid Receptor gamma (RARg), RARG (gene 5916) (UniProt P13631); assay: ATG_RARg_TRANS: Attagene TRANS-FACTORIAL HepG2 Assay for human Retinoic Acid Receptor gamma (RARg) (AID 2283009; active = hit-call score of the fitted dose curve at least 0.9, where 1 is the maximum)
Procedure, shortened: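 HepG2, RARg-GAL4 TRANS system, 24 h exposure; reporter mRNA by RT-PCR + CE fluorescence; increase over DMSO.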

[7] = molecular target: human Retinoid X Receptor beta (RXRb), RXRB (gene 6257) (UniProt P28702); assay: ATG_RXRb_TRANS: Attagene TRANS-FACTORIAL HepG2 Assay for human Retinoid X Receptor beta (RXRb) (AID 2283013; active = hit-call score of the fitted dose curve at least 0.9, where 1 is the maximum)
Procedure, shortened: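 Multiplexed TRANS reporter assay in HepG2; 24 h dosing; reporter mRNA by RT-PCR/CE fluorescence; gain-of-signal relative to DMSO.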

[8] = read-out: E-selectin (Homo sapiens) (UniProt P16581); assay: BSK_3C_Eselectin: BioMAP Diversity Plus: 3C Assay for Eselectin Biomarker Activity (AID 2283015); conditions: primary human endothelial cells (HUVEC); actives raise or lower the signal
Procedure, shortened: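 ELISA read-out of E-selectin on endothelial monolayers after 24 h chemical treatment. Human umbilical vein primary cells served as the system, with DMSO defining baseline activity for bidirectional fitting.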

[9] = read-out: Interleukin-1 alpha (IL1a), IL1A (gene 3552); assay: BSK_BE3C_IL1a: BioMAP Diversity Plus: BE3C Assay for Interleukin-1 alpha (IL1a) Biomarker Activity (AID 2283016); conditions: primary human bronchial epithelial cells; actives raise or lower the signal
Procedure, shortened: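 Cultures of primary human bronchial epithelial cells receive test chemical. After 24 h, IL-1a is quantified by ELISA, while parallel wells are fixed in TCA and SRB-stained for total protein. Changes in either direction are fitted relative to DMSO.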

[10] = read-out: Monocyte Chemoattractant Protein-1 (MCP1), CCL2 (gene 6347); assay: BSK_3C_MCP1: BioMAP Diversity Plus: 3C Assay for Monocyte Chemoattractant Protein-1 (MCP1) Biomarker Activity (AID 2283017); conditions: primary human endothelial cells (HUVEC); actives raise or lower the signal
Procedure, shortened: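 ELISA read-out of MCP-1 from human umbilical vein endothelial cell cultures harvested 24 h post-dosing. Gain or loss of signal was fitted relative to DMSO.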

[11] = read-out: Monocyte Chemoattractant Protein-1 (MCP1), CCL2 (gene 6347); assay: BSK_4H_MCP1: BioMAP Diversity Plus: 4H Assay for Monocyte Chemoattractant Protein-1 (MCP1) Biomarker Activity (AID 2283018); conditions: primary human endothelial cells (HUVEC); actives raise or lower the signal
Procedure, shortened: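 Readout: MCP-1 ELISA on compound-treated HUVEC, sampled 24 h post-dosing. Baseline and negative control DMSO; bidirectional fit. Overt toxicity checked alongside by sulforhodamine B protein staining at time of biomarker measurement.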

[12] = read-out: Human Leukocyte Antigen - DR isotype (HLADR), HLA-DRA (gene 3122); assay: BSK_3C_HLADR: BioMAP Diversity Plus: 3C Assay for Human Leukocyte Antigen - DR isotype (HLADR) Biomarker Activity (AID 2283019); conditions: primary human endothelial cells (HUVEC); actives raise or lower the signal
Procedure, shortened: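 ELISA readout of surface HLA-DR on human umbilical vein endothelium, taken 24 h after chemical treatment. Gain- and loss-of-signal were both fitted relative to DMSO.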

[13] = read-out: Interleukin-8 (IL8), CXCL8 (gene 3576); assay: BSK_3C_IL8: BioMAP Diversity Plus: 3C Assay for Interleukin-8 (IL8) Biomarker Activity (AID 2283020); conditions: primary human endothelial cells (HUVEC); actives raise or lower the signal
Procedure, shortened: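 Human vascular endothelial cells (umbilical vein) in the 3C system; IL-8 level detected by ELISA at 24 h post-dose, with DMSO as baseline.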

[14] = molecular target: human Peroxisome Proliferator-activated Receptor delta (PPARd), PPARD (gene 5467) (UniProt Q03181); assay: ATG_PPARd_TRANS: Attagene TRANS-FACTORIAL HepG2 Assay for human Peroxisome Proliferator-activated Receptor delta (PPARd) (AID 2283002; active = hit-call score of the fitted dose curve at least 0.9, where 1 is the maximum)
Procedure, shortened: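 HepG2 cells transiently transfected with multiplexed GAL4-UAS reporter units and exogenous chimeric NR-Gal4 proteins; 24 h compound exposure. Reporter mRNA measured by RT-PCR, 6-FAM labelling, HpaI digestion and capillary electrophoresis; gain of signal versus DMSO.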

[15] = molecular target: human RAR-related Orphan Receptor beta (RORb), RORB (gene 6096) (UniProt Q92753); assay: ATG_RORb_TRANS: Attagene TRANS-FACTORIAL HepG2 Assay for human RAR-related Orphan Receptor beta (RORb) (AID 2283010; active = hit-call score of the fitted dose curve at least 0.9, where 1 is the maximum)
Procedure, shortened: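 In this TRANS-format test, human HepG2 cells express chimeric NR-Gal4 fusion proteins driving GAL4-UAS reporters. After 24 h dosing, reporter transcripts are measured by fluorescent RT-PCR/capillary electrophoresis, with DMSO as negative control.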

[16] = molecular target: human RAR-related Orphan Receptor gamma (RORg), RORC (gene 6097) (UniProt P51449); assay: ATG_RORg_TRANS: Attagene TRANS-FACTORIAL HepG2 Assay for human RAR-related Orphan Receptor gamma (RORg) (AID 2283011; active = hit-call score of the fitted dose curve at least 0.9, where 1 is the maximum)
Procedure, shortened: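 First, HepG2 liver cells were transfected with GAL4-UAS-driven reporter constructs and the RORg-Gal4 fusion. Next, they were treated with chemical for 24 h. Finally, reporter mRNA was quantified by RT-PCR and capillary electrophoresis, with upward activity fitted against DMSO.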

[17] = molecular target: human Thyroid Receptor alpha (THRa1), THRA (gene 7067) (UniProt P10827); assay: ATG_THRa1_TRANS: Attagene TRANS-FACTORIAL HepG2 Assay for human Thyroid Receptor alpha (THRa1) (AID 2283014; active = hit-call score of the fitted dose curve at least 0.9, where 1 is the maximum)
Procedure, shortened: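 Reporter transcript induction, read by capillary electrophoresis of 6-FAM-labelled RT-PCR products, reflects activity of a transfected THRa1-Gal4 fusion in HepG2 liver cells. Cells were dosed for 24 h; activity was fitted in the positive direction against DMSO.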

[18] = molecular target: Retinoic acid receptor RXR-alpha (Homo sapiens) (UniProt P19793); assay: ATG_RXRa_TRANS: Attagene TRANS-FACTORIAL HepG2 Assay for human Retinoid X Receptor alpha (RXRa) (AID 2283012; active = hit-call score of the fitted dose curve at least 0.9, where 1 is the maximum)
Procedure, shortened: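 Cells (HepG2) carried transiently transfected GAL4-responsive reporter units. Following a 24 h chemical incubation, reporter mRNA induction was read via RT-PCR fragment analysis; DMSO served as negative control and baseline.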

[19] = molecular target: human Retinoic Acid Receptor beta (RARb), RARB (gene 5915) (UniProt P10826); assay: ATG_RARb_TRANS: Attagene TRANS-FACTORIAL HepG2 Assay for human Retinoic Acid Receptor beta (AID 2283004; active = hit-call score of the fitted dose curve at least 0.9, where 1 is the maximum)
Procedure, shortened: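 Transient transfection of HepG2 with multiple reporter units → chemical dosing, 24 h → total RNA isolation → RT with oligo(dT) → reporter-specific PCR, 6-FAM primer extension, HpaI digest → capillary electrophoresis. Positive direction vs DMSO control.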

Measured: AC50

Chain of human Retinoid X Receptor beta (RXRb), RXRB (gene 6257) (P28702 whole entry, looked up): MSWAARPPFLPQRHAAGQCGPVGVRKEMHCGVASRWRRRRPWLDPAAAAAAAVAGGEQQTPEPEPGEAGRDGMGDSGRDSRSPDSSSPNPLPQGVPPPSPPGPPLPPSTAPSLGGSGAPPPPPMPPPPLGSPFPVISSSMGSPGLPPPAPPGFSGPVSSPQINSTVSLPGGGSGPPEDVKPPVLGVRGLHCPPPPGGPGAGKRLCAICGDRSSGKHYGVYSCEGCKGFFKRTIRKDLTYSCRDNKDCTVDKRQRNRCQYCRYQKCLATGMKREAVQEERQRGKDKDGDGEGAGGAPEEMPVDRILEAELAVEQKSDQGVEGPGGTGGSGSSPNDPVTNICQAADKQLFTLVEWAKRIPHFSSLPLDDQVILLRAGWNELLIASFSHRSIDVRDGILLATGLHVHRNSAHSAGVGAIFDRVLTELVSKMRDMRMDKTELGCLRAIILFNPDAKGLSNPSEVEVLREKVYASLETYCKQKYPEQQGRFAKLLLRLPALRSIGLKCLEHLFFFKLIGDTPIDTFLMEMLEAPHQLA
Chain of human RAR-related Orphan Receptor beta (RORb), RORB (gene 6096) (Q92753 whole entry, looked up, the tested form may be a part): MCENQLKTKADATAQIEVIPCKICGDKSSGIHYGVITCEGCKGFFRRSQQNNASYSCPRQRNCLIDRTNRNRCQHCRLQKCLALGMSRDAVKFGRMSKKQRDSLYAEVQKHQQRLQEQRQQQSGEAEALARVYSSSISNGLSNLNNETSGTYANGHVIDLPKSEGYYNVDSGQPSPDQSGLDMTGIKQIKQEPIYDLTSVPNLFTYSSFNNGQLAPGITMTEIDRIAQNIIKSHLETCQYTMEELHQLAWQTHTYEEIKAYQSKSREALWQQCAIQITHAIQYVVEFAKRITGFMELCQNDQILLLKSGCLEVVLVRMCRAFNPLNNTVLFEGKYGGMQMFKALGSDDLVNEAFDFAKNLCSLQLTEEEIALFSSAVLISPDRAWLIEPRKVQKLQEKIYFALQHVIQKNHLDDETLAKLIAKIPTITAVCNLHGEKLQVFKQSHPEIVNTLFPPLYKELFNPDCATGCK
Chain of human Thyroid Receptor alpha (THRa1), THRA (gene 7067) (P10827 whole entry, looked up, the tested form may be a part): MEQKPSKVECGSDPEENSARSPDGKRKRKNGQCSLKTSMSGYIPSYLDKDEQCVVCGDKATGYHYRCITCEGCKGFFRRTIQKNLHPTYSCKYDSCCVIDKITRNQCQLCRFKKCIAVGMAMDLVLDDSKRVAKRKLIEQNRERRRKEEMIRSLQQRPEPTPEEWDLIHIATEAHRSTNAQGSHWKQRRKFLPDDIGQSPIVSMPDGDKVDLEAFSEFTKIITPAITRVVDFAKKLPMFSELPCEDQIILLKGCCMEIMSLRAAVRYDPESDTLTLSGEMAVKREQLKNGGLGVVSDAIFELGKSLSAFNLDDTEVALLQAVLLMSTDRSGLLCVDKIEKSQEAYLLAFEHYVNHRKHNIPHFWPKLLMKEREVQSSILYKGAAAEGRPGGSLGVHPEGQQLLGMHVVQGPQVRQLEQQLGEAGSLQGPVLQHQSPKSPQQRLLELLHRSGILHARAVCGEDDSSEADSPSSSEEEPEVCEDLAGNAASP
Chain of human Peroxisome Proliferator-activated Receptor delta (PPARd), PPARD (gene 5467) (Q03181 whole entry, looked up, the tested form may be a part): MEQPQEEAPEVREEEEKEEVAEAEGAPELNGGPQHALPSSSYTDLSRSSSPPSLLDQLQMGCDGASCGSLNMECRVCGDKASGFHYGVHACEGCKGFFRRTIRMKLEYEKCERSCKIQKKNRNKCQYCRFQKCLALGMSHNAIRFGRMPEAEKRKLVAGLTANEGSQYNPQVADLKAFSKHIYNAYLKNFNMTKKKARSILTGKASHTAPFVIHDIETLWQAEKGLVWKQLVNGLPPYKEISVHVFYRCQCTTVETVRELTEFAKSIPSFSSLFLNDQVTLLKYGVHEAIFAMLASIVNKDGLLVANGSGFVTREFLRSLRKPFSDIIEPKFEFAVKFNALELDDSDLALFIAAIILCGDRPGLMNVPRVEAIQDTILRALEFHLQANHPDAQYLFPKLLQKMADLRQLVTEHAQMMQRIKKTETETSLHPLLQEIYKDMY
Chain of human Retinoic Acid Receptor gamma (RARg), RARG (gene 5916) (P13631 whole entry, looked up, the tested form may be a part): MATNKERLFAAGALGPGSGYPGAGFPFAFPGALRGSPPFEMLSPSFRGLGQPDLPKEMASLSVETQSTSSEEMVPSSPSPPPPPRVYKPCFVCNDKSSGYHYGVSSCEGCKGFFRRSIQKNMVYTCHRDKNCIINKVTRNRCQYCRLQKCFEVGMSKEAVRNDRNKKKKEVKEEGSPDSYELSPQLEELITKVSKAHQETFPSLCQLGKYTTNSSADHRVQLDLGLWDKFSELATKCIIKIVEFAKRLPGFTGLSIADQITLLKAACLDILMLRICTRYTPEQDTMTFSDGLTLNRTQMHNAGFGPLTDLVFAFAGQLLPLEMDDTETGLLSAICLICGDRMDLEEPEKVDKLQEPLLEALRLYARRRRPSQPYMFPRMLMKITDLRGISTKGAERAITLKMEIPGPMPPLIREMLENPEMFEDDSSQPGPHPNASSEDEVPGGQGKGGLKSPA
Chain of Retinoic acid receptor RXR-alpha (Homo sapiens) (P19793 whole entry, looked up, the tested form may be a part): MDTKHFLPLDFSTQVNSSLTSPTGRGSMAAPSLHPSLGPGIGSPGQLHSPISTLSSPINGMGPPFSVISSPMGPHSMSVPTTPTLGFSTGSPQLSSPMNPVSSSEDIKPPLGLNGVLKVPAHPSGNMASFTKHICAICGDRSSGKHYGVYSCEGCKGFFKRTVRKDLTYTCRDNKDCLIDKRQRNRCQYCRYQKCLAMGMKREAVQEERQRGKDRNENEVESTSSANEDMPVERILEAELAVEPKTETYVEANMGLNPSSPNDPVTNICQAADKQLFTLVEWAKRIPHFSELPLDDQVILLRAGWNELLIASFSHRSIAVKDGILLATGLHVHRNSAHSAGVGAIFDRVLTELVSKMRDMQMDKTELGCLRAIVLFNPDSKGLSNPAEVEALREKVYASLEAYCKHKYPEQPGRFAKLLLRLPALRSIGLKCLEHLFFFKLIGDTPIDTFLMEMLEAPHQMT
Chain of Peroxisome proliferator-activated receptor gamma (Homo sapiens) (P37231 whole entry, looked up, the tested form may be a part): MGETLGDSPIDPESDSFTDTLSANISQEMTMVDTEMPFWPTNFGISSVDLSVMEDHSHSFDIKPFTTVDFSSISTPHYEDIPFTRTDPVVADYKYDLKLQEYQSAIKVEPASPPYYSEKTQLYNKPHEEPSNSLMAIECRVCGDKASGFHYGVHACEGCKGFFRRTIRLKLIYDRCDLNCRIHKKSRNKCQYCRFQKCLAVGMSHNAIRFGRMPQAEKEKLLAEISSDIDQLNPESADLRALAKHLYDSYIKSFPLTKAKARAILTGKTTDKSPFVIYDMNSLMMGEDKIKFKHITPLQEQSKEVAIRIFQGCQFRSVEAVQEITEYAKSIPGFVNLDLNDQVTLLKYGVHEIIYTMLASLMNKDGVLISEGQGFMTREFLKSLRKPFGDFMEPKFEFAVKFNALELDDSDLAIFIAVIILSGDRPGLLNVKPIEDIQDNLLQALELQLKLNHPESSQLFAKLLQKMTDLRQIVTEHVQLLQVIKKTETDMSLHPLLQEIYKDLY
Chain of E-selectin (Homo sapiens) (P16581 whole entry, looked up): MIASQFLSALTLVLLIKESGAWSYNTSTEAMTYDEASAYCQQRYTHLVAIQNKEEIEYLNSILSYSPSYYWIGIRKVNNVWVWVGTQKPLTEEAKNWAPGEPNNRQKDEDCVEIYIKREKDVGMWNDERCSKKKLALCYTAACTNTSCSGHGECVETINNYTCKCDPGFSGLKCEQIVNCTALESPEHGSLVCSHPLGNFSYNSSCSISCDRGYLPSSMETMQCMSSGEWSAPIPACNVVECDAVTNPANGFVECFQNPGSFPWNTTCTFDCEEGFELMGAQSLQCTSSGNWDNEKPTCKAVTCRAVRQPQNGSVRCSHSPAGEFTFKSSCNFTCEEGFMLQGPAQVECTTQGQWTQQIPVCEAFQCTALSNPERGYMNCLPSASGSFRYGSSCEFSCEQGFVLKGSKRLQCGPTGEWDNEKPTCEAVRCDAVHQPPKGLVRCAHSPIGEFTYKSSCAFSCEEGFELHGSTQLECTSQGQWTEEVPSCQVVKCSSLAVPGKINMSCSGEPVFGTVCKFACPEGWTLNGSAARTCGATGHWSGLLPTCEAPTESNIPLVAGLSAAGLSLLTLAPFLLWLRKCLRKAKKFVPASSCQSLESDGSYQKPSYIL
Chain of Nuclear receptor subfamily 1 group I member 2 (Homo sapiens) (O75469 whole entry, looked up, the tested form may be a part): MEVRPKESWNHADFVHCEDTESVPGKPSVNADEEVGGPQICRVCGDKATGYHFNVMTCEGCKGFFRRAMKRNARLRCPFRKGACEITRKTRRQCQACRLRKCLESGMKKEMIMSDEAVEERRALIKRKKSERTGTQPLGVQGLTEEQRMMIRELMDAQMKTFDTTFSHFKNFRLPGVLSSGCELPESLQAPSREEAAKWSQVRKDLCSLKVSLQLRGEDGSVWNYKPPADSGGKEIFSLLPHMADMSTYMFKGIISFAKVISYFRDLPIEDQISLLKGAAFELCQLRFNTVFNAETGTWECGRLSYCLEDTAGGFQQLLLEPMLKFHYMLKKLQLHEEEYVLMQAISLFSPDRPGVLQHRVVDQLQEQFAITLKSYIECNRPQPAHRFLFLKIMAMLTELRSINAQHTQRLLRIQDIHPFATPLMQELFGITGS
Chain of human RAR-related Orphan Receptor gamma (RORg), RORC (gene 6097) (P51449 whole entry, looked up, the tested form may be a part): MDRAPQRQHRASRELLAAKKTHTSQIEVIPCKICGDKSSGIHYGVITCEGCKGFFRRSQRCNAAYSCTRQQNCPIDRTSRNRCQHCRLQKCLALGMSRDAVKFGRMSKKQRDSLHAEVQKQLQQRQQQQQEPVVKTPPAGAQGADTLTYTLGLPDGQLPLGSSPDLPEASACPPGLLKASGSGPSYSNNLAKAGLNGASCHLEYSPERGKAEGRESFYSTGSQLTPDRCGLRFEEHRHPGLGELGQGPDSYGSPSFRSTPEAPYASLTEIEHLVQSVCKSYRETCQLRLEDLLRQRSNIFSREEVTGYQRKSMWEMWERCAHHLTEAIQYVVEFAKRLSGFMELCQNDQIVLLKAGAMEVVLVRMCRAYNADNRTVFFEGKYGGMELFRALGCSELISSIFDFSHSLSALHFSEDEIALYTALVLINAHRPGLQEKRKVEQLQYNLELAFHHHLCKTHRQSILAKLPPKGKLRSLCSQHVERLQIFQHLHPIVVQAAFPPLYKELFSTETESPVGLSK

CC(CCl)OP(=O)(OC(C)CCl)OC(C)CCl (stereo not drawn)
active: [5] 0.801 µM
not listed: [14] | [15] | [16] | [17] | [18] | [19]
inactive: all other assays above

O=P(O)(O)OCCC(F)(F)C(F)(F)C(F)(F)C(F)(F)C(F)(F)C(F)(F)F
not listed: [4] | [6] | [7] | [18] | [19]
inactive: all other assays above

OCCCC(F)(F)C(F)(F)C(F)(F)C(F)(F)C(F)(F)C(F)(F)C(F)(F)F
inactive: [14] | [4] | [5] | [6] | [18]
active: [1] 45.2 µM and 43.2 µM | [2] 45.1 µM and 52.9 µM | [3] 10.3 µM and 10.4 µM | [18] 42.3 µM | [8] 23.3 µM and 48.9 µM | [9] 44.1 µM and 47.9 µM | [10] 30.8 µM and 44.4 µM | [11] 45.7 µM and 45.1 µM | [12] 44.1 µM and 36.1 µM | [13] 44.9 µM and 47.6 µM

C=C(C)C(=O)OCCC(F)(F)C(F)(F)C(F)(F)C(F)(F)C(F)(C(F)(F)F)C(F)(F)F
not listed: [6] | [15] | [16] | [17] | [19]
inactive: all other assays above

Nc1ccc([N+](=O)[O-])cc1O
not listed: [6] | [7] | [14] | [16] | [19]
inactive: all other assays above

FC(F)(F)C(F)(F)C(F)(F)C(F)(F)C(F)(F)C(F)(F)C(F)(F)C(F)(F)F
not listed: [14] | [16] | [18] | [19]
inactive: all other assays above

OCC(F)(F)C(F)(F)C(F)(F)C(F)(F)C(F)(F)C(F)F
not listed: [6] | [7] | [14] | [15] | [17] | [18]
inactive: all other assays above
